Experimental data taken from PubChem BioAssay (NCI).
Compounds without any hit were thinned out: in the full panel of roughly 83,000, 20% have a hit.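 Growth was measured after 48 h exposure to one concentration of compound in 96-well plates. Values under 10 count as active.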 Values without a mark were called inactive. Active and inactive are the calls of the source.

Legend:
Test in all cases: NCI-60 one-dose screen, 48 h (100 = growth as untreated, 0 = no growth, -100 = all killed)
Conditions in all cases: 10 µM
[1] = tested on: NCI-H23 lung
[2] = tested on: NCI-H322M lung
[3] = tested on: HOP-62 NSCLC
[4] = tested on: NCI-H460 lung
[5] = tested on: HOP-92 NSCLC
[6] = tested on: NCI-H522 lung
[7] = tested on: A549/ATCC NSCLC
[8] = tested on: 786-0 renal
[9] = tested on: COLO 205 colon
[10] = tested on: DU-145 prostate
[11] = tested on: K-562 leukemia
[12] = tested on: MALME-3M melanoma
[13] = tested on: MDA-MB-231 breast
[14] = tested on: RXF 393 renal
[15] = tested on: SF-268 CNS
[16] = tested on: SF-295 CNS
[17] = tested on: SF-539 CNS
[18] = tested on: UACC-257 melanoma
[19] = tested on: M14 melanoma

Row | Compound | growth [1] | growth [2] [%] | growth [3] | growth [4] | growth [5] | growth [6] | growth [7] | growth [8] | growth [9] | growth [10] | growth [11] | growth [12] | growth [13] | growth [14] | growth [15] | growth [16] | growth [17] | growth [18] | growth [19]
1 | Cc1ccc(-c2cc(-c3cccc(Nc4ccnc5cc(Cl)ccc45)c3)nc3nc(N)[nH]c(=O)c23)cc1 | 100% | 91.3 | 113% | 110% | 14.6% | 21% | 102% | 94.9% | 125% | 105% | 28.1% | 108% | 103% | 90.9% | 91.2% | 102% | 97.5% | 102% | 106%
2 | COC(=O)[C@]12CC[C@@H](C)[C@H](C)[C@@H]1C1=CC[C@@H]3[C@@]4(C)CC(=O)[C@H](O)[C@@](C)(CO)[C@@H]4C(=O)C[C@@]3(C)[C@]1(C)CC2 | -14.2% (active) | 18.4 | -21.5% (active) | -48.9% (active) | -22.5% (active) | -65.9% (active) | -63.6% (active) | 0.121% (active) | -64.6% (active) | -44.4% (active) | -69.5% (active) | -35.2% (active) | -34.2% (active) | -41.4% (active) | 4.33% (active) | -0.778% (active) | 16.5% | 7.73% (active) | 10.1%
3 | COc1cc(C(=O)n2nc(N)c3c(C)cc(C)nc32)cc(OC)c1OC | 88.8% | 88.6 | 79.3% | 89.9% | 93.5% | 41% | 55.7% | 90.4% | 67.6% | 93.3% | 18.2% | 89% | 87.7% | 83.2% | 79.1% | 75.9% | 64.6% | 90.9% | 80.2%
4 | COc1ccc2oc(=O)cc(C(c3ccc[nH]3)c3ccc[nH]3)c2c1 | 26% | 27.7 | 4.73% (active) | 4.57% (active) | 32.6% | -23.1% (active) | -7.88% (active) | 17.2% | -71.5% (active) | 13.3% | 4.44% (active) | 49.6% | 13.2% | -31.3% (active) | 18.7% | 6.39% (active) | 1.28% (active) | 32.5% | 8.91% (active)
5 | COc1cc(-c2cc(/C=C/C(C)=O)[nH]n2)cc(OC)c1OC | 87.7% | 79.4 | 84.2% | 95.2% | 74.9% | -66% (active) | 86.2% | 84.5% | 93.4% | 77% | 46.6% | 67.5% | 78.8% | 89.4% | 82.4% | 76% | 93.4% | 79.9% | –
6 | COc1ccc(Cn2cc3c(c2-c2cc(OC)c(OC)c(OC)c2)CCc2cnoc2-3)cc1[N+](=O)[O-] | 26.1% | 26.7 | 56.6% | 7.93% (active) | 64% | 46.2% | 34% | 34.3% | 1.15% (active) | 10.1% | 15.3% | – | 25.6% | 10.5% | 47.6% | -15.3% (active) | -10.5% (active) | 78.1% | 11.4%
7 | COc1ccc(/C=C(\c2cc(OC)c(OC)c(OC)c2)c2nnc(-c3cccs3)o2)cc1 | 76.1% | 82.7 | 41.3% | 72.7% | 34.8% | 43.7% | 77.5% | 48.9% | 112% | 77% | 89.5% | – | 71.7% | 49.2% | 42% | 73.4% | 47.6% | 76.5% | 93.2%
8 | Cc1ccc(-c2cc(C(=O)Nc3ccc(S(=O)(=O)N4CCCCC4)cc3)[nH]n2)c(O)c1 | 55.4% | 89.3 | 90.7% | 51.6% | 56.1% | 72.1% | 52.2% | 62.3% | 55.3% | 64.8% | 17.9% | 74% | 56.1% | 50.7% | 69.9% | 62.4% | 48.8% | 52% | 62.2%
9 | CC(=O)O[C@H]1CC[C@@]2(C)[C@@H](CC[C@@H]3[C@@H]2CC[C@]2(C)C=C(C=O)C[C@@H]32)C1 | 73.6% | 90.9 | 33.3% | 103% | 76.2% | 93.1% | 95.3% | 102% | 95.4% | 49.5% | 82.3% | 66.8% | 103% | 120% | 66.6% | 97.1% | 92.7% | 98.6% | 65.3%
10 | O=C(CCl)N1c2ccccc2Sc2ccc3ccccc3c21 | -76.5% (active) | 65.9 | -77.8% (active) | -35.4% (active) | -78.3% (active) | -81.1% (active) | 38% | -62.8% (active) | -76.3% (active) | -90.8% (active) | -0.331% (active) | -43.4% (active) | -72.5% (active) | -33.4% (active) | -59.4% (active) | -2.09% (active) | -60.9% (active) | -36.6% (active) | -52.1% (active)
11 | CCCCCCCOc1cccc(/C=C2/C(=O)N=C3SCCCN32)c1 | 70.7% | 89.1 | 85.7% | 82% | 62.8% | 23.6% | 94.9% | 80.4% | 81.2% | 55.7% | 37% | 81.6% | 65.8% | 83.7% | 85% | 75.1% | 92.7% | 68.4% | 71%
12 | CC(=O)OC1Oc2ccccc2-c2oc(=O)c(-c3cc(=O)oc4cc(O)ccc34)cc21 (stereo not given) | 80.8% | 89.2 | 93.8% | 93.8% | 44.8% | 69.6% | 84.3% | 80.4% | 101% | 78.3% | 33.2% | 68.9% | 86.3% | – | 97.1% | 73.6% | 89% | 80.1% | 72.1%
13 | Cc1ccc(NC(=O)/C=N/O)cc1C | 94.6% | 102 | 92.7% | 103% | 82.3% | 93% | 94% | 101% | 105% | 104% | 95.6% | 108% | 95.9% | 99.6% | 104% | 85.4% | 96.4% | 96.4% | 101%
14 | COc1cccc(C(=O)NNc2nc(N3CCN(C4CCCCC4)CC3)nc(N3CCN(C(c4ccccc4)c4ccccc4)CC3)n2)c1 | 41.5% | 74.5 | 45.2% | 46.1% | 45.5% | 60.5% | 35.8% | 53% | 14.2% | 87.5% | 11.5% | 9.41% (active) | 57.2% | 64.7% | 51.1% | 77.3% | 61.7% | 23.1% | 42.5%
15 | CC(=O)N(O)c1ccc(/C=C/c2ccccc2)cc1 | 31% | 29.4 | 42.7% | 8.15% (active) | -5.13% (active) | 68.3% | 25.6% | 19.9% | 46.5% | 3.54% (active) | 73.3% | 94% | 48.7% | -11% (active) | 12.4% | -26.7% (active) | 33.6% | -6.82% (active) | 46.2%
16 | NC1CCC(Nc2nc(NCc3ccc(-c4cccs4)nc3)c3ncn(C4CCCC4)c3n2)CC1 (stereo not given) | -33.8% (active) | 19 | -2.05% (active) | 3.28% (active) | -13% (active) | -52.6% (active) | 4.31% (active) | 0.15% (active) | -51.4% (active) | 8.83% (active) | -6% (active) | -74.7% (active) | -0.601% (active) | -50% (active) | -5.75% (active) | 0.906% (active) | -56.7% (active) | -74.6% (active) | -80.6% (active)
17 | COc1ccc(NC(=O)CCn2cnc3c(cc(-c4ccccc4)n3-c3ccccc3)c2=O)cc1 | 85.8% | 109 | – | 91.8% | 69.1% | 45.1% | 85.8% | 88.7% | – | 97.1% | 90.6% | – | – | 64.4% | 24.5% | 81.5% | 47.3% | 13% | 91.1%
